Results published in PMC5540273 (PLoS ONE, 2017).

System: BMPR1B
Conditions: concentration: 1 μM, replicates: in singlicate; n = 1
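Further: KINOMEscan kinase panel screen.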

Row | SMILES | %Inh [%]
1 | CN1CCC(n2cnc(-c3ccc(F)cc3)c2-c2ccnc(NC3CCNCC3)n2)CC1 [SB-229482] | 0
2 | COc1ccc(NC(=O)c2ccc(-c3cc(-c4nnc(C)o4)ccc3C)cc2)cc1 [GW595885] | 0
3 | Cl.c1ccc(Cn2ccc3cc(Nc4ncnc5ccccc45)ccc32)cc1 [GW275568] | 0
4 | Nc1nccc2scc(-c3ccc4c(c3)CCN4C(=O)Cc3cc(F)ccc3F)c12 [GSK2587663] | 0
5 | C[C@@H]1CCN(C(=O)CO)C[C@@H]1N(C)c1ncnc2[nH]ccc12 | 0
6 | FC(F)(F)c1cc(Nc2nccc(-c3c(-c4ccc(Cl)cc4)nn4ncccc34)n2)ccc1Cl [GW829351] | 0
7 | O=C(Nc1ccccc1)Nc1ccc(Oc2ccc3nccn3n2)cc1 | 6
8 | Clc1ccc(-c2cc(-c3c[nH]nc3-c3ccccn3)ccn2)cc1 [GW681251] | 0
9 | CCCc1ccc(S(=O)(=O)NC2CCN(c3ccnc(Nc4ccc(OC)cc4)n3)C2)cc1 (stereo not shown) [GSK1379737] | 0
10 | O=C(Nc1n[nH]c2nc(-c3ccco3)c(Br)cc12)c1ccc(CN2CCCC2)cc1.O=C(O)[C@H](O)[C@@H](O)C(=O)O [SB-742352] | 0
11 | CCC(CC)(CC)n1cnc2c(N)ncnc21 [SKF-97620] | 16
12 | Clc1cc(Nc2ncnc3cc[nH]c23)ccc1OCc1ccccn1 | 8
13 | CCn1c(-c2ccncc2)nc2cnccc21 [SB-735216] | 0
14 | Cl.Cl.c1ccc(-c2cc3ccncc3cc2OC2CCNCC2)cc1 [GSK1122999] | 0
15 | O=c1cc(N2CCOCC2)nc2n(Cc3cccc(Cl)c3)ccn12 [GSK2296823] | 0
16 | COc1ccc(Nc2nccc(N3CCC(NC(=O)c4cccc(NC(C)=O)c4)C3)n2)cc1 (stereo not shown) [GSK1379732] | 0
17 | Cc1ccc(O)cc1Nc1cc(C(F)(F)F)nc2ccc(-c3ccncc3)cc12 [GW630823] | 0
18 | O=C(NCCCN1CCCC1=O)c1cnc(NCc2cc(Cl)ccc2Cl)nc1NC1CCNCC1 | 0
19 | COc1cc2ncnc(Nc3ccc(OCc4ccccc4Br)c(Cl)c3)c2cc1OC.Cl [GI261590] | 0
20 | Cc1cccc(-c2nc(Nc3ccc4[nH]nnc4c3)c3ccccc3n2)n1 [GW867587] | 0
21 | CC(=O)Nc1n[nH]c2ncc(-c3ccccc3)cc12 [SB-548492] | 21
22 | COC(=O)c1c(-c2ccccc2)c2cc(Cl)ccc2c(=O)n1Cc1ccc(S(C)(=O)=O)cc1 | 5
